Reference: article PMC5540273 (PLoS ONE, 2017)

Assays:
Details in all cases: concentration: 1 μM, replicates: in singlicate; n = 1
TRKC = tested on: T1, TRKC
T1 construct: gene NTRK3

TRPM6 = tested on: TRPM6
TSSK1B = tested on: TSSK1B
TSSK3 = tested on: TSSK3
TTK = tested on: TTK
TXK = tested on: TXK
[1] = tested on: TYK2(JH1domain-catalytic)
[2] = tested on: TYK2(JH2domain-pseudokinase)
TYRO3 = tested on: TYRO3
ULK1 = tested on: ULK1
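Further: KINOMEscan kinase panel screen.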

COC(=O)c1c(-c2ccccc2)c2cc(Cl)ccc2c(=O)n1Cc1ccc(S(C)(=O)=O)cc1
%Inh (TRKC): 17%
%Inh (TRPM6): 0%
%Inh (TSSK1B): 0%
%Inh (TSSK3): 0%
%Inh (TTK): 7%
%Inh (TXK): 0%
%Inh [1]: 0%
%Inh [2]: 2%
%Inh (TYRO3): 0%
%Inh (ULK1): 0%

Nc1n[nH]c2nnc(-c3ccccc3)cc12 [SB-517389]
%Inh (TRKC): 0%
%Inh (TRPM6): 35%
%Inh (TSSK1B): 9%
%Inh (TSSK3): 100%
%Inh (TTK): 0%
%Inh (TXK): 25%
%Inh [1]: 36%
%Inh [2]: 79%
%Inh (TYRO3): 0%
%Inh (ULK1): 20%

Cc1cc(N2CCC(NS(=O)(=O)c3ccc(F)cc3)CC2)nc(Nc2cccc(C#N)c2)n1.O=C(O)C(F)(F)F [GSK1653537]
%Inh (TRKC): 0%
%Inh (TRPM6): 0%
%Inh (TSSK1B): 27%
%Inh (TSSK3): 8%
%Inh (TTK): 1%
%Inh (TXK): 0%
%Inh [1]: 0%
%Inh [2]: 2%
%Inh (TYRO3): 0%
%Inh (ULK1): 0%

Cc1ccc(C)c(NC(=O)NCCNc2ccnc(Nc3ccc(F)cc3)n2)c1 [GSK1379878]
%Inh (TRKC): 15%
%Inh (TRPM6): 0%
%Inh (TSSK1B): 0%
%Inh (TSSK3): 22%
%Inh (TTK): 0%
%Inh (TXK): 3%
%Inh [1]: 26%
%Inh [2]: 6%
%Inh (TYRO3): 0%
%Inh (ULK1): 0%

O=C(c1ccc(-c2cc(-c3c[nH]nc3-c3ccccn3)ccn2)cc1)N1CCCC1 [GW792479]
%Inh (TRKC): 0%
%Inh (TRPM6): 0%
%Inh (TSSK1B): 0%
%Inh (TSSK3): 0%
%Inh (TTK): 29%
%Inh (TXK): 23%
%Inh [1]: 0%
%Inh [2]: 15%
%Inh (TYRO3): 0%
%Inh (ULK1): 0%

NC(=O)c1sc(-n2cnc3ccccc32)cc1OCc1ccccc1F [GSK1024306]
%Inh (TRKC): 16%
%Inh (TRPM6): 0%
%Inh (TSSK1B): 0%
%Inh (TSSK3): 20%
%Inh (TTK): 12%
%Inh (TXK): 0%
%Inh [1]: 13%
%Inh [2]: 28%
%Inh (TYRO3): 0%
%Inh (ULK1): 0%

Cn1cc(-c2ccc3c(c2)CCN3C(=O)Cc2cccc(C(F)(F)F)c2)c2c(N)ncnc21 [GSK2606414]
%Inh (TRKC): 40%
%Inh (TRPM6): 0%
%Inh (TSSK1B): 12%
%Inh (TSSK3): 0%
%Inh (TTK): 22%
%Inh (TXK): 0%
%Inh [1]: 15%
%Inh [2]: 0%
%Inh (TYRO3): 0%
%Inh (ULK1): 27%

CCCc1ccc(S(=O)(=O)NC2CCN(c3ccnc(Nc4ccc(OC)cc4)n3)C2)cc1 (stereo not shown) [GSK1379737]
%Inh (TRKC): 36%
%Inh (TRPM6): 0%
%Inh (TSSK1B): 0%
%Inh (TSSK3): 5%
%Inh (TTK): 0%
%Inh (TXK): 6%
%Inh [1]: 53%
%Inh [2]: 46%
%Inh (TYRO3): 0%
%Inh (ULK1): 99.6%

Fc1cccc(COc2ccc(Nc3ncnc4nn5ccccc5c34)cc2Cl)c1 [GW689066]
%Inh (TRKC): 28%
%Inh (TRPM6): 0%
%Inh (TSSK1B): 0%
%Inh (TSSK3): 17%
%Inh (TTK): 10%
%Inh (TXK): 3%
%Inh [1]: 29%
%Inh [2]: 24%
%Inh (TYRO3): 0%
%Inh (ULK1): 1%

Clc1cc(Nc2ncnc3cc[nH]c23)ccc1OCc1ccccn1
%Inh (TRKC): 0%
%Inh (TRPM6): 0%
%Inh (TSSK1B): 44%
%Inh (TSSK3): 0%
%Inh (TTK): 19%
%Inh (TXK): 11%
%Inh [1]: 8%
%Inh [2]: 28%
%Inh (TYRO3): 0%
%Inh (ULK1): 9%

Cc1ccc(NC(=O)c2cccc(C#N)c2)cc1-c1ccc(C(=O)Nc2ccncc2)cc1 [GSK1398463]
%Inh (TRKC): 7%
%Inh (TRPM6): 0%
%Inh (TSSK1B): 0%
%Inh (TSSK3): 0%
%Inh (TTK): 43%
%Inh (TXK): 0%
%Inh [1]: 8%
%Inh [2]: 13%
%Inh (TYRO3): 0%
%Inh (ULK1): 42%

CC(C)N1CCC(n2cnc(-c3ccc(F)cc3)c2-c2ccnc(N)n2)CC1 [SB-223132]
%Inh (TRKC): 0%
%Inh (TRPM6): 0%
%Inh (TSSK1B): 0%
%Inh (TSSK3): 0%
%Inh (TTK): 14%
%Inh (TXK): 21%
%Inh [1]: 0%
%Inh [2]: 2%
%Inh (TYRO3): 0%
%Inh (ULK1): 0%

FC(F)(F)c1ccc(-c2cc(-c3c[nH]nc3-c3ccccn3)ccn2)cc1 [GW599550]
%Inh (TRKC): 14%
%Inh (TRPM6): 38%
%Inh (TSSK1B): 13%
%Inh (TSSK3): 7%
%Inh (TTK): 0%
%Inh (TXK): 0%
%Inh [1]: 20%
%Inh [2]: 21%
%Inh (TYRO3): 0%
%Inh (ULK1): 0%

Fc1ccc(-c2ncn(CCCNCc3ccccc3)c2-c2ccncc2)cc1
%Inh (TRKC): 19%
%Inh (TRPM6): 12%
%Inh (TSSK1B): 20%
%Inh (TSSK3): 20%
%Inh (TTK): 0%
%Inh (TXK): 0%
%Inh [1]: 44%
%Inh [2]: 0%
%Inh (TYRO3): 0%
%Inh (ULK1): 0%

O=C(Nc1n[nH]c2nc(-c3ccco3)c(Br)cc12)c1ccc(CN2CCCC2)cc1.O=C(O)[C@H](O)[C@@H](O)C(=O)O [SB-742352]
%Inh (TRKC): 0%
%Inh (TRPM6): 0%
%Inh (TSSK1B): 0%
%Inh (TSSK3): 0%
%Inh (TTK): 0%
%Inh (TXK): 2%
%Inh [1]: 0%
%Inh [2]: 0%
%Inh (TYRO3): 0%
%Inh (ULK1): 13%

CS(=O)(=O)CCNCc1ccc(-c2ccc3ncnc(Nc4ccc(OCc5ccccc5)c(Cl)c4)c3c2)o1.Cl [GW574783]
%Inh (TRKC): 24%
%Inh (TRPM6): 7%
%Inh (TSSK1B): 39%
%Inh (TSSK3): 21%
%Inh (TTK): 18%
%Inh (TXK): 10%
%Inh [1]: 27%
%Inh [2]: 22%
%Inh (TYRO3): 0%
%Inh (ULK1): 0%
